Mot1-301 SUMO: yeast Mot1-301 growth rescue at high temperature, primary screen, SUMOylation pathway inhibitor project, S. cerevisiae, ATP luminescence, 38.5C; 320,000 compounds, 1% hits; S. cerevisiae Mot1-301 growth rescue; percent above DMSO median, 100 means doubled; growth rescue, % at 18.8 µM; AID 2716, 2010;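 active means every valid replicate shows activation above 250% relative to neutral control wells; inactive means the rest, any valid replicate at or below 250%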;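 further: OY570 slx delta 5 strain wells were the positive control but not used for scaling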
CASP6 VEID inh: human caspase-6 inhibitors, primary screen, biochemical, VEID-R110 fluorescence, single point, set 2. purified caspase-6, Z-VEID-R110 cleavage fluorescence. 350,000 compounds, 0.53% hits. AID 686996, 2013. inhibition, % at 12.5 µM;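 active means mean inhibition across replicates at least about 35%, with every replicate also reaching that limit, limit read from the data; inconclusive means only one of the two criteria met; inactive means neither criterion met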;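 further: 0% = median of neutral control wells and 100% = no fluorescence left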
Target sequence (P55212 24-179 limits assumed): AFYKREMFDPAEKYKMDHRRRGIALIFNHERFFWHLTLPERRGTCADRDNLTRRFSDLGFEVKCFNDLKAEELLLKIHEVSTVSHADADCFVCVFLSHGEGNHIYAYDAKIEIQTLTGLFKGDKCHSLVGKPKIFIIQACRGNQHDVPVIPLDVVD
Target sequence (P55212 194-293 limits assumed): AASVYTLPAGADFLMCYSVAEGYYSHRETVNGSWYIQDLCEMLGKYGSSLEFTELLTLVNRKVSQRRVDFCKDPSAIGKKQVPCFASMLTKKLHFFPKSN
Glyco luc inh: increase of ERlucT glycosylation luciferase signal, primary screen, N-linked glycosylation inhibitor project, D54 ERlucT cells, luminescence, set 2; AID 588692, 2011; 360,000 compounds, 0.23% hits; D54 ERlucT glycosylation luciferase reporter, 24 h; percent of 100 nM tunicamycin response; reporter increase, % at 12.5 µM;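 active means mean luciferase reporter signal, scaled so untreated is 0 and the glycosylation-blocking control 100, at or above a set limit in every replicate; inconclusive means mean reaches the limit but not every replicate does; inactive means mean below the limit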;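 further: luciferase carries N-glycosylation sites so blocking glycosylation raises the light; 0% = median of neutral control wells and 100% = median of 100 nM tunicamycin wells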
NSD2 HMT inh: NSD2 histone methyltransferase inhibitors, primary screen, biochemical, AlphaScreen, single concentration, set 2; 310,000 compounds, 0.54% hits; NSD2 peptide methylation, 120 min; inhibition, % at 12.5 µM; in the data active means inhibition above about 50%
CDK5 p35 inh: inhibitors of human CDK5/p35 kinase, primary screen, biochemical, single concentration. 330,000 compounds, 0.01% hits. AID 488839, 2010. Cyclin-dependent kinase 5 (Homo sapiens) + Cyclin-dependent kinase 5 activator 1 (Homo …. inhibition, % at 10 µM. Recombinant CDK5/p35, ADP-Glo luminescence, 60 min;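 active means highest replicate inhibition of at least 50% and at least 75% of replicates reaching 50%; inconclusive means only one of the two criteria met; inactive means both criteria failed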;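 further: plate controls were DMSO neutral control for no effect and GW8510 at 10 µM for full effect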
ALR inh: inhibitors of human ALR sulfhydryl oxidase, primary screen, biochemical, H2O2 detection, HRP-luminol luminescence, single point; 290,000 compounds, 3.8% hits; inhibition, % (no concentration beside the values); FAD-linked sulfhydryl oxidase ALR (Homo sapiens), P55789; purified ALR, DTT oxidation;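 active means mean replicate inhibition above about 79%, with every replicate also reaching it, limit read from the data; inconclusive means only one of the two criteria met; inactive means mean below limit and not every replicate reaching it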
Target sequence (P55789 whole entry, looked up): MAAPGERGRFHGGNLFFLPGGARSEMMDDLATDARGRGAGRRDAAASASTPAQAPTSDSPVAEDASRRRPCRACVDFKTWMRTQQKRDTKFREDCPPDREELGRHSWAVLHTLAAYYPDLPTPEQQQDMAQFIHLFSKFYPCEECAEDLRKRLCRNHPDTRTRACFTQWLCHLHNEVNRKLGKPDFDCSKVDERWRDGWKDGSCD
An asterisk follows results filed as active; ? = inconclusive; nt = not tested or not shown. In the library only some 3.9% were active in any assay of this set; here they are far more common.

SMILES	Mot1-301 SUMO	CASP6 VEID inh	Glyco luc inh	NSD2 HMT inh	CDK5 p35 inh	ALR inh
CCOC(=O)c1c(N)sc(C(=O)N2CCCCCC2)c1C	0.4	nt	-1.2	2.4	-0.1	82.9*
O=C(CNC(=O)c1cc2c(n(-c3ccccc3)c1=O)CCCC2=O)c1ccccc1	-9.6	1.8	-0.1	-1.5	0.2	-0.1
C[C@]12CS(=O)(=O)C[C@H]1SC(=S)N2c1ccccc1	-5.5	-1.0	4.4	-1.7	-0.6	-12.5
CC1(C)OC(=O)C(=CNc2cccc(O)c2)C(=O)O1	-1.5	2.5	1.5	24.4	0.3	-4.8
C[C@@H]1CN([C@H](C)CO)C(=O)c2cccc(NC(=O)Nc3ccc(C(F)(F)F)cc3)c2O[C@@H]1CN(C)S(C)(=O)=O	nt	3.3	nt	nt	nt	nt
O=C(CCc1ccccc1)N1CCN(c2ccc(F)cc2)CC1	7.6	-4.8	-0.3	1.8	2.7	85.9*
CC12CN3CC(C)(CN(C1)C3c1ccc(Br)cc1O)C2 (stereo unspecified)	47.4	nt	-0.5	nt	0.7	98.8*
O=C1c2ccccc2C(=O)c2c([N+](=O)[O-])ccc(O)c21	-30.3	38.4*	2.5	13.8	0.5	nt
CCC(/C=N/NC(=O)C(N)=O)CC	7.4	nt	-0.7	-2.2	-4.1	98.1*
COc1ccc(CNc2ccccc2)cc1Br	-16.6	nt	-2.1	0.2	-2.4	82.9*
CC(=O)NCCc1nc2ccccc2n1Cc1ccccc1	-11.6	-0.6	0.5	nt	-0.4	-0.8
CC(=O)Nc1ccc2nc(-c3cccs3)[nH]c2c1	-0.1	nt	3.2	-1.4	0.8	nt
O=C(C[C@@H]1C=C[C@H](NC(=O)Cc2cccnc2)[C@@H](CO)O1)Nc1ccc(-c2ccccc2)cc1	nt	-0.2	nt	nt	nt	nt
CN1CCN(C(=O)C[C@@H]2CC[C@H]3[C@@H](COC[C@@H](O)CN3C(=O)Cc3ccccc3)O2)CC1	nt	-12.7	nt	nt	nt	nt
O=C1N=NC(=O)N1c1ccccc1	-6.0	1.0	3.1	nt	0.2	87.5*
COc1cccc(C(=O)CSc2nnc(-c3ccco3)n2CC2CCCO2)c1 (stereo unspecified)	2.7	nt	-1.3	-0.3	0.1	91.5*
Cc1ccc(-c2csc(CC(N)=O)n2)cc1	-1.8	-0.7	2.2	-4.3	0.3	91.1*
O=C(Cc1ccccc1)NCC(=O)N/N=C/c1cccnc1	-7.6	3.2	0.9	-1.7	0.8	0.2
O=C(C[C@@H]1C[C@H]2c3cc(NC(=O)Nc4ccccc4)ccc3O[C@H]2[C@H](CO)O1)NC1CCCC1	nt	4.7	nt	nt	nt	nt
CC1CCN(S(=O)(=O)c2ccc(NC(=O)Cn3nnc(-c4ccccc4)n3)cc2)CC1	11.5	nt	46.6*	nt	-0.3	-3.5
COc1ccc(-c2nc(Cn3c(SCc4ccc(C)cc4)nc4ccncc43)c(C)o2)cc1OC	460.1*	9.5	-3.2	nt	0.4	nt
COc1ccc(NC(=O)N[C@H]2CC[C@@H](CCn3cc(-c4ccc(F)cc4)nn3)O[C@H]2CO)cc1	nt	0.1	nt	nt	nt	nt
COc1cc(/C=C(/C#N)c2ccc(F)cc2)ccc1OCc1ccc(C(=O)O)o1	8.5	nt	0.1	7.3	0.9	97.5*
O=C(CS(=O)(=O)c1ccc(F)cc1)N1CCN(c2ccccc2)CC1	513.9*	2.5	-0.4	-1.2	-2.0	35.9
O=[N+]([O-])c1ccc(CNc2cccc(Cl)c2)s1	-6.7	3.2	1.3	10.3	2.3	-11.6
SMILES	Mot1-301 SUMO	CASP6 VEID inh	Glyco luc inh	NSD2 HMT inh	CDK5 p35 inh	ALR inh
O=c1c(O)c(-c2ccc(O)c(O)c2)oc2cc(O)ccc12	nt	65.5*	-9.4	nt	48.7	nt
COc1cccc(N2CC(C(=O)Nc3nnc(SCc4cccnc4)s3)CC2=O)c1 (stereo unspecified)	-5.0	1.0	2.0	-0.4	-8.7	-44.0
Cc1cc(NC(=O)CSc2c(C)[nH]c3ccccc23)no1	-13.7	2.5	-1.3	nt	0.3	94.8*
O=C(CSCc1ccccc1)N1CCN(c2ccc(F)cc2)CC1	-35.6	nt	-0.2	-1.7	1.0	88.5*
CCOc1ccc(C=NNc2ccc(S(=O)(=O)Nc3ccccc3C(=O)O)cc2[N+](=O)[O-])cc1	-7.3	23.0	-3.0	-0.8	1.4	4.6
O=c1nc(-c2ccccc2)c(-c2ccccc2)n[nH]1	-6.3	0.4	1.9	-3.8	-0.6	1.1
